# From the supplement of paper PMC3334620
# Whole data set: some 33,000 sequences, median “E-score (-0.5 to 0.5)” near -0.021, cut for the highest 2% near 0.32. The sample holds the highest values, similar sequences and a random draw of the others, so the mix is not that of the screen.
# Biological target: T1, Zap1 (UniProt P47043)
# T1 sequence: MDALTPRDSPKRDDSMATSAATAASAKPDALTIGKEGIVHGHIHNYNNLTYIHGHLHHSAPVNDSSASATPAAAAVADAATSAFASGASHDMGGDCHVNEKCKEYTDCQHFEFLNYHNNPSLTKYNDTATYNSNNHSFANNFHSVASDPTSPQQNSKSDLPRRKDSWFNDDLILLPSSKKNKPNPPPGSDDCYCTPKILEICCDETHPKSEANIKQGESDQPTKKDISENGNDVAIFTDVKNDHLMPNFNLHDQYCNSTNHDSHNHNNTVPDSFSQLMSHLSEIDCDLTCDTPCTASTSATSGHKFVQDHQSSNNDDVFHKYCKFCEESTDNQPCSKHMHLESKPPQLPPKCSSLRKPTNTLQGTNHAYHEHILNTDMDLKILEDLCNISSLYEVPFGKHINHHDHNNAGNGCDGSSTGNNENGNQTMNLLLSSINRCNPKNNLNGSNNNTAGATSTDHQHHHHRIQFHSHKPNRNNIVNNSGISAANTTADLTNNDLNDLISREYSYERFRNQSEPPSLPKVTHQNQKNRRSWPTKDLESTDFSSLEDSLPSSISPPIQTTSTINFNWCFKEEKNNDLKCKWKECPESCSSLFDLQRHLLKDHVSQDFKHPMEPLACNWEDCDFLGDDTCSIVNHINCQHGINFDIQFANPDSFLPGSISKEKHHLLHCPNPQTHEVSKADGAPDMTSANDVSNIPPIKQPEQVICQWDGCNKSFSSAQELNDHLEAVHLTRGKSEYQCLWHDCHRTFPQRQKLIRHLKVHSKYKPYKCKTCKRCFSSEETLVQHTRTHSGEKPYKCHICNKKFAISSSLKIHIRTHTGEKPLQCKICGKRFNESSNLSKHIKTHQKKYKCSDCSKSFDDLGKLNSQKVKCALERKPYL
# Experiment: PBM E-score (8-mer binding enrichment) (E-score (-0.5 to 0.5)); higher = stronger / more preferred TF binding
# Conditions: protein concentration: 200 nM; construct: GST-full length
# Procedure: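 Universal 'all 10-mer' protein binding microarrays (Agilent AMADID 015681) probed with GST-tagged S. cerevisiae TFs (full-length or DBD) made by in vitro transcription/translation (PURExpress), about 100-200 nM. Bound TF was detected with fluorescent anti-GST. Each ungapped 8-mer (which stands for itself and its reverse complement) is scored by the PBM enrichment score (E-score), a modified Wilcoxon-Mann-Whitney statistic from -0.5 to +0.5, computed with the Universal PBM Analysis Suite. Scale: above 0.35 generally sequence-specific binding.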
row,Sequence,PBM E-score
1,CCCACCCA,0.323
2,ATAGGTTC,0.138
3,CGAATGAG,-0.106
4,GAGGTTCA,0.254
5,AACCCACG,0.156
6,GTTGGCCA,-0.015
7,CCTTAAGG,0.411
8,GAGGTCAA,0.21
9,AGTGCCCC,-0.156
10,CATCCTCC,-0.176
11,GACCCCTA,0.276
12,AGACCTCA,0.0826
13,AGGTCACT,0.25
14,GTCTCCCA,-0.252
15,CGATCTGA,-0.0395
16,GATAACCC,0.47
17,CGTAGCGA,-0.251
18,AGGTACTA,0.29
19,AACCTGAT,0.177
20,AACCCAAA,0.35
21,CGGGTTAC,0.439
22,AGGCTGGA,-0.23
23,AAGGGGTA,0.334
24,AGGGTCCA,0.214
25,ACAACCAG,0.23

row,Sequence,PBM E-score
1,TCAGCGAA,-0.107
2,AAACCCTG,0.337
3,ACAGAACC,0.0979
4,AAGTTCAG,-0.0476
5,GAGCGTAC,-0.162
6,AAAGGGAA,-0.0936
7,ACCTAACC,0.269
8,ATCCCTTA,0.0364
9,ACTAGCCG,-0.177
10,AGGTTAGG,0.348
11,ATGCTAGG,-0.159
12,GACAACTC,-0.0129
13,ACCCTTCC,0.281
14,AGACTGGG,-0.141
15,CCTCGACC,-0.056
16,CGAGGTTC,0.22
17,GCGGGGCC,-0.0181
18,AGGTACCG,0.43
19,ATAGGAAC,0.0152
20,TAAGGTGA,0.155
21,ACAGGGGG,-0.225
22,CGTCGCGA,0.00596
23,AGGGAGAG,-0.0798
24,GAAGGTAA,0.319
25,GTGGGTCA,0.211

row,Sequence,PBM E-score
1,CACCTCGA,0.215
2,CGACCACC,0.15
3,TCCCATAA,0.182
4,GCTAATCC,-0.0663
5,GCTTAACA,-0.0361
6,AGTGGGAA,0.022
7,ACACAATC,0.00143
8,GGTGATGA,0.338
9,AAAGGGTC,0.363
10,CACCTCTC,-0.242
11,ACGGTCAT,0.359
12,GCGAACCC,0.00303
13,TAGACTGA,-0.182
14,ACCATTAA,0.348
15,GACAGTCA,-0.217
16,AAGGGTCG,0.36
17,CACTGCGC,-0.192
18,GTATAGCA,-0.104
19,ACCCGTAC,0.0183
20,GGATAACA,-0.0812
21,ACCTTGAA,0.337
22,AGGGTCAC,0.417
23,GGGGTTAA,0.403
24,TGCCTTAA,-0.0666
25,CTGGTGAC,-0.0173

row,Sequence,PBM E-score
1,CAATGCAA,0.0301
2,GCCGCACC,0.0244
3,ACCTAGGC,-0.26
4,GTAAAAGA,0.0206
5,CGTTGCGA,-0.126
6,CGCTTTAG,-0.136
7,CGTACTCA,-0.0651
8,CGCCTTCA,-0.26
9,ACTGCTTC,-0.175
10,CTAGACTC,-0.231
11,AAAAACCC,0.196
12,GAGGTTGA,-0.00385
13,TTTGAAAA,0.273
14,CGTTACAC,0.0157
15,AAAGGGTA,0.415
16,ACTCGTGG,0.0689
17,GGCACGTA,-0.273
18,TACCTATA,0.337
19,AGGTAAGA,0.125
20,CCAGGGCG,-0.178
21,AAACCTAG,0.051
22,GTTACAAA,0.343
23,ACTATGGA,-0.0878
24,CTCAGGCA,-0.158
25,GACCCATA,0.259

row,Sequence,PBM E-score
1,CACTGGCG,-0.0169
2,GTAGGTAA,0.199
3,AGGCTGTC,-0.202
4,ATGGTTTA,0.191
5,ATACCTCG,0.338
6,AGGTTGCG,0.333
7,AGAACCAC,0.285
8,GAGAGAGC,-0.261
9,GTTGAAGA,-0.0696
10,GGGTGACC,0.385
11,CTTGACCA,0.147
12,ACCCCCAC,-0.286
13,ATGGTTCA,0.119
14,CTGTTACA,0.0543
15,AGATACCG,0.0651
16,AACCCTGC,0.385
17,AGAGGCCC,-0.108
18,CAGGTACG,0.0402
19,TATATATA,0.37
20,GAGCTTAA,-0.0983
21,GGTTAACA,0.32
22,ATAGCAGG,0.0205
23,CCAAAGGG,0.267
24,ACGCATTA,0.12
25,GCGCTGTA,-0.043

row,Sequence,PBM E-score
1,AGGGTCCC,0.32
2,GGATACCC,0.393
3,CTTAACAC,0.0174
4,GCGATGGA,0.0884
5,CAGGGGTC,0.321
6,ACGGTACG,0.0714
7,CTGGTAAG,0.055
8,GAGCTGAC,0.122
9,CACCACTG,-0.0127
10,ACTGGTTC,0.0663
11,AAGGGAAC,0.0495
12,CCACAAAG,0.34
13,GAAAGGTC,0.294
14,AGGTACCT,0.443
15,GTAACCGA,0.346
16,TGGGTCAA,0.0925
17,CGGCTGAC,-0.193
18,AACTTGCT,-0.17
19,CCCACCCG,0.324
20,ACCGTTAA,0.256
21,GGCCTTTA,0.114
22,AGTACCTA,0.299
23,AGGCCACT,-0.13
24,GGAACACC,0.105
25,CGGTTAAC,0.232

row,Sequence,PBM E-score
1,ACCGCACT,0.109
2,AAGGAGGA,-0.291
3,ACGGCTCC,-0.198
4,AGGTCACC,0.37
5,GGTAATAC,0.248
6,CACCCGGA,0.235
7,TCGCCACA,-0.04
8,CAATTCCG,-0.00437
9,TAAAGGAA,0.00829
10,CGTTACAA,0.121
11,AGGGGTAT,0.258
12,ACGACCCT,0.348
13,AAGGTCAC,0.417
14,GTAACAAC,0.234
15,AGAACCAG,0.0863
16,AGCGTTAG,-0.147
17,GACCCCAC,0.243
18,CGTTAACA,0.00812
19,AGAAACTA,-0.0549
20,AAAGGTTG,0.336
21,GCCTAACC,0.125
22,ACTTGCAC,-0.141
23,CAACCCCC,-0.212
24,ACTCAGAG,0.11
25,AGACCCTC,0.092
